In the antibiotic and cytotoxicity screens of Wong et al. (2023) one finds growth inhibition call data, which are given here for 19 compounds.

The structures appear in SMILES notation. The campaign covered roughly 39,000 compounds. About 500 (1.3%) were called active. Shown is part of a subset that was picked to be rich in actives.

For the test, the system named is S. aureus RN4220. The experiment in a line: growth inhibition call (relative growth <= 0.2). The conditions noted are these: 50 µM.
Take `C[C@@H]1CCCCO[C@H](CN(C)C(=O)Cc2ccccc2)[C@@H](C)CN([C@@H](C)CO)C(=O)c2cc(NC(=O)C3CCCCC3)ccc2O1`: the growth inhibition call was “inactive”.

For `O=C1O[C@H](c2ccccc2)[C@H](c2ccccc2)N2[C@H]1[C@@H](C(=O)N1CCN(c3ncccn3)CC1)[C@]1(C(=O)Nc3ccc(C#CC4=CCCCC4)cc31)[C@H]2c1ccc(O)cc1`, the growth inhibition call was “inactive”.

`COc1ccc(S(=O)(=O)Nc2ccc3c(c2)CC(=O)N([C@H](C)CO)C[C@@H](C)[C@H](CN(C)S(=O)(=O)c2ccc(F)cc2)O3)cc1`: the growth inhibition call was “inactive”.

For the compound `C[C@H]1CN([C@@H](C)CO)C(=O)c2cccc(NC(=O)Nc3ccc(C(F)(F)F)cc3)c2O[C@H]1CN(C)C(=O)NC1CCCCC1`, the growth inhibition call was “active”.

For `C[C@@H]1CN([C@@H](C)CO)C(=O)c2cc(NC(=O)NC3CCCCC3)ccc2O[C@H]1CN(C)Cc1ccc(C(=O)Nc2ccccc2N)cc1`, the growth inhibition call was “inactive”.

In the case of `Cc1noc(C)c1S(=O)(=O)Nc1ccc2c(c1)C(=O)N([C@@H](C)CO)C[C@H](C)[C@@H](CN(C)S(=O)(=O)c1ccc(Cl)cc1)O2`, the growth inhibition call is “inactive”.

As for `C[C@@H]1CCCCO[C@H](CN(C)C(=O)Nc2cccc3ccccc23)[C@H](C)CN([C@@H](C)CO)C(=O)c2cc(N(C)C)ccc2O1`, the growth inhibition call was “inactive”.

In the case of `C[C@@H]1CN([C@@H](C)CO)C(=O)c2cccc(NC(=O)Nc3ccc4c(c3)OCO4)c2O[C@@H]1CN(C)S(C)(=O)=O`, the growth inhibition call is “inactive”.

Consider `COc1ccccc1CNC(=O)C[C@@H]1CC[C@H]2[C@@H](COC[C@H](O)CN2C(=O)Nc2ccc(Cl)cc2)O1`, for which the growth inhibition call is “inactive”.

With `C[C@@H]1CCCCO[C@@H](CN(C)Cc2ccncc2)[C@@H](C)CN([C@H](C)CO)C(=O)c2cc(NC(=O)Nc3ccc(F)cc3)ccc2O1`, the growth inhibition call is “inactive”.

On to `CCCCCCc1ccc(O)cc1O.Nc1c2ccccc2nc2ccccc12`, for which the growth inhibition call is “inactive”.

Take `Cc1ccc(OCc2ccc(Cl)cc2)c(C(C)(C)C)c1`: the growth inhibition call is “inactive”.

Regarding `Cc1noc(C)c1NC(=O)Nc1ccc2c(c1)C(=O)N([C@H](C)CO)C[C@H](C)[C@@H](CN(C)C(=O)NC1CCCCC1)OCCCC[C@@H](C)O2`, the growth inhibition call was “inactive”.

Turning to `CS(=O)(=O)c1ccc(C(O)C(CF)NC(=O)C(Cl)Cl)cc1` (stereo unspecified), the growth inhibition call was “active”.

For `C[C@H]1CN([C@@H](C)CO)C(=O)c2cc(C#CCN(C)C)cnc2O[C@@H]1CN(C)Cc1cccc(C(=O)O)c1`, the growth inhibition call is “inactive”.

Take `NC[C@@H]1CCCO1`: the growth inhibition call was “inactive”.

In the case of `CC(C)[C@@H](N)c1nc2ccccc2[nH]1`, the growth inhibition call is “inactive”.

On to `CN[C@H](CC(C)C)C(=O)N[C@H]1C(=O)N[C@@H](CC(N)=O)C(=O)N[C@H]2C(=O)N[C@H]3C(=O)N[C@H](C(=O)N[C@H](C(=O)O)c4cc(O)cc(O)c4-c4cc3ccc4O)[C@H](O)c3ccc(c(Cl)c3)Oc3cc2cc(c3O[C@@H]2O[C@H](CO)[C@@H](O)[C@H](O)[C@H]2O[C@H]2C[C@](C)(N)[C@H](O)[C@H](C)O2)Oc2ccc(cc2Cl)[C@H]1O`, for which the growth inhibition call is “active”.

As to `COc1cc([C@@H]2c3cc4c(cc3[C@@H](O[C@@H]3O[C@@H]5CO[C@@H](C)O[C@H]5[C@H](O)[C@H]3O)[C@H]3COC(=O)[C@H]23)OCO4)cc(OC)c1O`, the growth inhibition call was “active”.
